Measured values: paper PMC7862700, “An all-to-all approach to the identification of sequence-specific readers for epigenetic DNA modifications on cytosine”

Columns and labels:
Assay in all cases: DAPPL (digital affinity profiling via proximity ligation, sequencing); 10 mM Tris-HCl pH 7.5, 50 mM NaCl, 1 mM DTT, 4% glycerol, room temperature, 30 min; GST-TFs on glutathione beads, 16-mer random dsDNA library, 0.1% formaldehyde crosslink after washing; high values mean tight binding
FLI1 = target: T1, FLI1 (Homo sapiens, UniProt Q01543 1-452); conditions: protein: recombinant; tags: N-terminal GST; dsDNA, one strand shown
T1 sequence: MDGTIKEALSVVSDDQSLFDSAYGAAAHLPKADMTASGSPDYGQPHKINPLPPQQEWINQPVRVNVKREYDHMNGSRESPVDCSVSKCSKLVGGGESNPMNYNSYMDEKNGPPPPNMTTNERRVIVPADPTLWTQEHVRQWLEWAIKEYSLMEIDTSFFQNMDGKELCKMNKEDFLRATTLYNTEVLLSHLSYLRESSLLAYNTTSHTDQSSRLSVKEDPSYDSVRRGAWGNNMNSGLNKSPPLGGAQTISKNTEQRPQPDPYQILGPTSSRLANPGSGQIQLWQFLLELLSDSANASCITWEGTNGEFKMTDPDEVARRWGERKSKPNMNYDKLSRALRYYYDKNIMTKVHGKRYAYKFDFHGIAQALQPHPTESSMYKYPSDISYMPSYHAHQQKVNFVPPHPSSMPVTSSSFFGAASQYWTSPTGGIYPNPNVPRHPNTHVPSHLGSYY
Summary of the method: (§1)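 In yeast, human transcription factors were expressed with a GST fusion, then pulled down on glutathione beads and given DNA barcodes. Pooled with a tag-only sample, they were exposed to 200 nmole of a 16-mer random double-stranded DNA library (Tris/NaCl/DTT/glycerol buffer, room temperature, 30 min), washed, crosslinked with 0.1% formaldehyde, proximity-ligated using BsaI/T4 ligase for 1 h at 37 °C, PCR-amplified and read on an Illumina NextSeq500. Each hexamer's frequency of reads for a factor, divided by the matching frequency for the tag-only sample, gives the binding signal.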

ELK1 = target: T2, ELK1 (Homo sapiens, UniProt P19419 1-428); conditions: protein: recombinant; tags: N-terminal GST; dsDNA, one strand shown
T2 sequence: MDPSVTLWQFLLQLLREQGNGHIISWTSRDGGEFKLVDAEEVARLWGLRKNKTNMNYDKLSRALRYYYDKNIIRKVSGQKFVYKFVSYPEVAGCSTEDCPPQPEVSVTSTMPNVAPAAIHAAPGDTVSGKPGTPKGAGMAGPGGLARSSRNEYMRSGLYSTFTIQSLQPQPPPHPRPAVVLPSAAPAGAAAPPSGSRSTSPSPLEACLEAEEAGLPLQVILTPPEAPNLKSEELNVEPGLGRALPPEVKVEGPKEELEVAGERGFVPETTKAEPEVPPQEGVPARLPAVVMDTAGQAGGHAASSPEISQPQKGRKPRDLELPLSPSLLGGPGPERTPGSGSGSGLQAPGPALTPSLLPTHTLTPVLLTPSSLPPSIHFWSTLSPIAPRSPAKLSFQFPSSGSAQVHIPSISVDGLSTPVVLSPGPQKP
Summary of the method: as §1

GABPA = target: T3, GABPA (Homo sapiens, UniProt Q06546 1-454); conditions: protein: recombinant; tags: N-terminal GST; dsDNA, one strand shown
T3 sequence: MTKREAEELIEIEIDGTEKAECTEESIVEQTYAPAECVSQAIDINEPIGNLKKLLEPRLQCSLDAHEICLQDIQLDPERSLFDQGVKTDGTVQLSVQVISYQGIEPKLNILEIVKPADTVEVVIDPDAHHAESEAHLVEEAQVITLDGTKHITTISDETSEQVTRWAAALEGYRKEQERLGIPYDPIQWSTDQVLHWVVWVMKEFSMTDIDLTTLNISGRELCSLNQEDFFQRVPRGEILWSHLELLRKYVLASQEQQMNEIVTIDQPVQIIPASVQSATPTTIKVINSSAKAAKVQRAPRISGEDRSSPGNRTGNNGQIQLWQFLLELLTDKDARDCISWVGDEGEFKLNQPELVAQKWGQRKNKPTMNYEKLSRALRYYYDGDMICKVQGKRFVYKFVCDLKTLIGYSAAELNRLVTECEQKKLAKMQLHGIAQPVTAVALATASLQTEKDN
Summary of the method: as §1

ERG = target: T4, ERG (Homo sapiens, UniProt P11308 1-479); conditions: protein: recombinant; tags: N-terminal GST; dsDNA, one strand shown
T4 sequence: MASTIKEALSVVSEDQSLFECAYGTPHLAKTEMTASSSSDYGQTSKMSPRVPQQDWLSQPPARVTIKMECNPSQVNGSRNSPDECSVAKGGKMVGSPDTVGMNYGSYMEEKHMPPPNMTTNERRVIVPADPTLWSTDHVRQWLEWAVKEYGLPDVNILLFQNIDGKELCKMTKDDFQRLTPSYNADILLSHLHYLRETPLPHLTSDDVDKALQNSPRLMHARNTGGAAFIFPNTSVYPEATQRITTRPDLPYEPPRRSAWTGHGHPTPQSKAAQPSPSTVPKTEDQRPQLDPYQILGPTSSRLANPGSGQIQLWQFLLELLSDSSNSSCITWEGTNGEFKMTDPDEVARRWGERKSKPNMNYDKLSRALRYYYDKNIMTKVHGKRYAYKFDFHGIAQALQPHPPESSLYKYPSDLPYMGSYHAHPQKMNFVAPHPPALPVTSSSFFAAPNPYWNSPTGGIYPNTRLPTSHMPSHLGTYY
Summary of the method: as §1

ELF1 = ELF1 (Homo sapiens, UniProt P32519 1-619); conditions: protein: recombinant; tags: N-terminal GST; dsDNA, one strand shown
Summary of the method: as §1

EHF = target: T5, EHF (Homo sapiens, UniProt Q9NZC4 1-300); conditions: protein: recombinant; tags: N-terminal GST; dsDNA, one strand shown
T5 sequence: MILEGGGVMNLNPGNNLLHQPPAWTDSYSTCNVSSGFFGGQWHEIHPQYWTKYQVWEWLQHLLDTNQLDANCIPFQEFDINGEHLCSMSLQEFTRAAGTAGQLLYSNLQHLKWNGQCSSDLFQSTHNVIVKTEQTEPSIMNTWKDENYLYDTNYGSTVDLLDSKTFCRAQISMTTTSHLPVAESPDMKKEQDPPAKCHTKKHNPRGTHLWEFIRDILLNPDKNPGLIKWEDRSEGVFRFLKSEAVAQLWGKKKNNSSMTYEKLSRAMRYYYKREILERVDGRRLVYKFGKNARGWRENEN
Summary of the method: as §1

SPI1 = SPI1 (Homo sapiens, UniProt P17947 1-270); conditions: protein: recombinant; tags: N-terminal GST; dsDNA, one strand shown
Summary of the method: as §1

SPIB = SPIB (Homo sapiens, UniProt Q01892 1-262); conditions: protein: recombinant; tags: N-terminal GST; dsDNA, one strand shown
Summary of the method: as §1

ELK3 = target: T6, ELK3 (Homo sapiens, UniProt P41970 1-407); conditions: protein: recombinant; tags: N-terminal GST; dsDNA, one strand shown
T6 sequence: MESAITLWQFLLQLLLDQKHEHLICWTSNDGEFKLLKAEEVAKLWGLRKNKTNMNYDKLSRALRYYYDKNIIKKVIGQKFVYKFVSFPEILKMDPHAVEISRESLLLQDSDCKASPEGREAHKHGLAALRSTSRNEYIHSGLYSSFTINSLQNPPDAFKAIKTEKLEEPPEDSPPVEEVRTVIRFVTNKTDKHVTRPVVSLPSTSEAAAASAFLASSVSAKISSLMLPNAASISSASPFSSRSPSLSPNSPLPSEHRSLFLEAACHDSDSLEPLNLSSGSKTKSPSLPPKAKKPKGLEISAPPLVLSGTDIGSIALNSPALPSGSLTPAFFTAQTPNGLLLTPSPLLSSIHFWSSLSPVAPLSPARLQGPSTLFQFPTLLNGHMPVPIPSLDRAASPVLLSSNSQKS
Summary of the method: as §1

FEV = target: T7, FEV (Homo sapiens, UniProt Q99581 1-238); conditions: protein: recombinant; tags: N-terminal GST; dsDNA, one strand shown
T7 sequence: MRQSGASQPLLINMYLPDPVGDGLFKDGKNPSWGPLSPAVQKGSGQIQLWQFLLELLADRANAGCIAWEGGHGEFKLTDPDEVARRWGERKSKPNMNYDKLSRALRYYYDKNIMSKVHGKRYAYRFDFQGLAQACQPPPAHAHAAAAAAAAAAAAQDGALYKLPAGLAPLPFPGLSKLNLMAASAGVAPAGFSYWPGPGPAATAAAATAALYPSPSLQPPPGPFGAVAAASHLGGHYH
Summary of the method: as §1

ETV5 = ETV5 (Homo sapiens, UniProt P41161 1-510); conditions: protein: recombinant; tags: N-terminal GST; dsDNA, one strand shown
Summary of the method: as §1

HSF1 = HSF1 (Homo sapiens, UniProt Q00613 1-529); conditions: protein: recombinant; tags: N-terminal GST; chain copies: 3; dsDNA, one strand shown
Summary of the method: as §1

SPIC = target: T8, SPIC (Homo sapiens, UniProt Q8N5J4 1-248); conditions: protein: recombinant; tags: N-terminal GST; dsDNA, one strand shown
T8 sequence: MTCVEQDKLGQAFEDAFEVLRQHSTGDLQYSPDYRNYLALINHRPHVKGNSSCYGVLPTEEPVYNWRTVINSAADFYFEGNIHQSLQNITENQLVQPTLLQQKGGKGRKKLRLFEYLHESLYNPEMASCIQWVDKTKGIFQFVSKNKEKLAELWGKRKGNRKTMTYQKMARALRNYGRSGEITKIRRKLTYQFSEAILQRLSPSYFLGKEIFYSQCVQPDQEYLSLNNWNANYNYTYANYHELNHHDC
Summary of the method: as §1

ELF4 = ELF4 (Homo sapiens, UniProt Q99607 1-663); conditions: protein: recombinant; tags: N-terminal GST; dsDNA, one strand shown
Summary of the method: as §1

ELK4 = target: T9, ELK4 (Homo sapiens, UniProt P28324-2 1-405); conditions: protein: recombinant; tags: N-terminal GST; dsDNA, one strand shown
T9 sequence: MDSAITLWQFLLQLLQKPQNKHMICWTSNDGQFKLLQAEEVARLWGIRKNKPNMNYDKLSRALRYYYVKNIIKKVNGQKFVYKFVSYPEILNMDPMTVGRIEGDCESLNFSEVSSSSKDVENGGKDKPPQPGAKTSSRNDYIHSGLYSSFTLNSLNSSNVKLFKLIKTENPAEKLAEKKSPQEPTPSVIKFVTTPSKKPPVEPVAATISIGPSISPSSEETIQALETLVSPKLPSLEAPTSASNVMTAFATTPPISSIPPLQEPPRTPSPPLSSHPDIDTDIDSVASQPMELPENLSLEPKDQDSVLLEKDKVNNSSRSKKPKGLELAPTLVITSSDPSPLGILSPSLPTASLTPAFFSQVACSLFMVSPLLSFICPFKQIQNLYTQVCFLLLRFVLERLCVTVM
Summary of the method: as §1

ETV2 = target: T10, ETV2 (Homo sapiens, UniProt O00321 1-342); conditions: protein: recombinant; tags: N-terminal GST; dsDNA, one strand shown
T10 sequence: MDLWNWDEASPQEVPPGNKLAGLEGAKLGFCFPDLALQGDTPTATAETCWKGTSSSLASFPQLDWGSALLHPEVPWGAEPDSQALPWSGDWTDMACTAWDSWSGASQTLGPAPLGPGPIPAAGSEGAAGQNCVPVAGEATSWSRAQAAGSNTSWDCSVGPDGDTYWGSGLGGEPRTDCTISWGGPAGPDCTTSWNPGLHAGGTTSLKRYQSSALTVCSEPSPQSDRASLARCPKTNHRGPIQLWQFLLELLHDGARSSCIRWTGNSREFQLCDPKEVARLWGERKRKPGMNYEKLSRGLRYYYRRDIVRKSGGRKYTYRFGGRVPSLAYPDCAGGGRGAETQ
Summary of the method: as §1

ELF3 = target: T11, ELF3 (Homo sapiens, UniProt P78545 1-371); conditions: protein: recombinant; tags: N-terminal GST; dsDNA, one strand shown
T11 sequence: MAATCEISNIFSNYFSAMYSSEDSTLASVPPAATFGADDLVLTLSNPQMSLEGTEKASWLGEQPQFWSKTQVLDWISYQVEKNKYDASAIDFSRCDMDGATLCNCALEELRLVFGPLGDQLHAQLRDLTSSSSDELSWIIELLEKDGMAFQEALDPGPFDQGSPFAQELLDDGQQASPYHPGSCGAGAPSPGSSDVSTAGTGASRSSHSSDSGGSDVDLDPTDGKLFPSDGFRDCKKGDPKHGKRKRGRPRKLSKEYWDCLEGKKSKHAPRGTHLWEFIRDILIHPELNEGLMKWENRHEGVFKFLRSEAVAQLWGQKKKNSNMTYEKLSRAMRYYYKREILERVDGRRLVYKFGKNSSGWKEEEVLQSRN
Summary of the method: as §1

CRX = CRX (Homo sapiens, UniProt O43186 1-299); conditions: protein: recombinant; tags: N-terminal GST; dsDNA, one strand shown
Summary of the method: as §1

ETV1 = ETV1 (Homo sapiens, UniProt P50549 1-477); conditions: protein: recombinant; tags: N-terminal GST; dsDNA, one strand shown
Summary of the method: as §1

Sequence of ELF1 (P32519 whole entry): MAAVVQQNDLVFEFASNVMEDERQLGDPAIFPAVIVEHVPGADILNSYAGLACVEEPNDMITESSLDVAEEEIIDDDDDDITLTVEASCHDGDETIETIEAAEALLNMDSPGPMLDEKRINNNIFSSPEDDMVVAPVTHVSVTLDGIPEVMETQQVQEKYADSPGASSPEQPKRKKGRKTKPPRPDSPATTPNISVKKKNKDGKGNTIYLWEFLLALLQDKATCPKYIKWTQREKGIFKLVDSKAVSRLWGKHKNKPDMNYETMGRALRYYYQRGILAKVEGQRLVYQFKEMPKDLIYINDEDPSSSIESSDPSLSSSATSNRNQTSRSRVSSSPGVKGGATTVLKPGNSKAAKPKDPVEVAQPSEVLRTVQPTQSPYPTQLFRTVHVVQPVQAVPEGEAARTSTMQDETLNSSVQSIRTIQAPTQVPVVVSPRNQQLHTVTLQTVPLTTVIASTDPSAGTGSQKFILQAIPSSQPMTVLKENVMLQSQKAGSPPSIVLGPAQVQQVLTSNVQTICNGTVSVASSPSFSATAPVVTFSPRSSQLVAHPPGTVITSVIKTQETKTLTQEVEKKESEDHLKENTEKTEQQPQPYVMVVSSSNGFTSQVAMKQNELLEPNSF
Sequence of ETV1 (P50549 whole entry): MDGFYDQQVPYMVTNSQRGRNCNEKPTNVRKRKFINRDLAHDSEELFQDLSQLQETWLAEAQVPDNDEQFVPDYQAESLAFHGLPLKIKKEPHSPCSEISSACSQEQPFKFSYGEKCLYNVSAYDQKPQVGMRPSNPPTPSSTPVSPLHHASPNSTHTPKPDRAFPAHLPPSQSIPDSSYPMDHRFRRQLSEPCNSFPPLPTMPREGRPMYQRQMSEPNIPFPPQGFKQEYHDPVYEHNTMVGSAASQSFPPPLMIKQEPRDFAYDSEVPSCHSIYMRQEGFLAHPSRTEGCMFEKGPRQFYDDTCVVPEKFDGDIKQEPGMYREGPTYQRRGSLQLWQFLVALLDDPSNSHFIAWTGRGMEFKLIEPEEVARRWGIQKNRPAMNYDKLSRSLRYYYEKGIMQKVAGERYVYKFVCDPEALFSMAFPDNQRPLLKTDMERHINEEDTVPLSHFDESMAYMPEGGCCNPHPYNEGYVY
Sequence of ETV5 (P41161 whole entry): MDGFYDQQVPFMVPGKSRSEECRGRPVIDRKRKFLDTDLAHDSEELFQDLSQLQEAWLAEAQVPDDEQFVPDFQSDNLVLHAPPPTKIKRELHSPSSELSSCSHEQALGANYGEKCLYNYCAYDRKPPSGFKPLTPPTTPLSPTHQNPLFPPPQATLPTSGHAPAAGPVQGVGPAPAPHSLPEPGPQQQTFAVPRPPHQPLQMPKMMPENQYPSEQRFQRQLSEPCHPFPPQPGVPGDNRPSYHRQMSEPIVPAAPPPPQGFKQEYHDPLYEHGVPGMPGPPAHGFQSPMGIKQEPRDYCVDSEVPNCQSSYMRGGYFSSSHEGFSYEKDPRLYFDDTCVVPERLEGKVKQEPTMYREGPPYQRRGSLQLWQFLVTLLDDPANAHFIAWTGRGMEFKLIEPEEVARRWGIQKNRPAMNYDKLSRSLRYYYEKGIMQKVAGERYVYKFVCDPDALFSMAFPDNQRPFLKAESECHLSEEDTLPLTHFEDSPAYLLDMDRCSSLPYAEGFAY
Sequence of CRX (O43186 whole entry): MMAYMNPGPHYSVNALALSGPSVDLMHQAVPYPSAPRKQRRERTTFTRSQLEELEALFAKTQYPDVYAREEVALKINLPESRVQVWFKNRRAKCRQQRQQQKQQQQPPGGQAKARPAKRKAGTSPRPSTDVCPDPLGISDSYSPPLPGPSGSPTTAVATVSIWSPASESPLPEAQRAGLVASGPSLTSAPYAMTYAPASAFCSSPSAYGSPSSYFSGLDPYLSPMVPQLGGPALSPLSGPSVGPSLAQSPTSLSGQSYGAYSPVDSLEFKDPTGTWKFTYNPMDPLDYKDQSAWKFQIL
Sequence of HSF1 (Q00613 whole entry): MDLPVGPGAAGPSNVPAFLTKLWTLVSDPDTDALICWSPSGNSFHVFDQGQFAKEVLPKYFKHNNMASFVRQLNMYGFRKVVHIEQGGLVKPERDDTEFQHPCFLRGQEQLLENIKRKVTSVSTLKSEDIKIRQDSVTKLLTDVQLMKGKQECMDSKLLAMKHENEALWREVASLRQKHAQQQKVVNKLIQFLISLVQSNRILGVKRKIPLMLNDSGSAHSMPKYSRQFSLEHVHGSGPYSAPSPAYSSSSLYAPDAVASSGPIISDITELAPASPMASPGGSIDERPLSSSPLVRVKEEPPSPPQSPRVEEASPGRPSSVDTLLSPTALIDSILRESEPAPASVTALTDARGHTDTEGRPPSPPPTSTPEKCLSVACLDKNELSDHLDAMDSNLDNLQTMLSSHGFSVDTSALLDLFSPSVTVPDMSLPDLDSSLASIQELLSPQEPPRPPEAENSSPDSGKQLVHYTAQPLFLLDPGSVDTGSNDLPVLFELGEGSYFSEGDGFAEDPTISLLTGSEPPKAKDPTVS
Sequence of SPIB (Q01892 whole entry): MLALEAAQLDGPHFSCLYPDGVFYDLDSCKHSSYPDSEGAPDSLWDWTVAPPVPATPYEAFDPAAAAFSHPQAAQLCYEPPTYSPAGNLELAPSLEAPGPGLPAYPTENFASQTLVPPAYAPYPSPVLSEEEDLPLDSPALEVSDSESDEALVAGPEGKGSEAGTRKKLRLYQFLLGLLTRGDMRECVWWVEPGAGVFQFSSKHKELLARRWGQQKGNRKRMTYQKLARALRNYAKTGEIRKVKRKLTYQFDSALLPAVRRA
Sequence of ELF4 (Q99607 whole entry): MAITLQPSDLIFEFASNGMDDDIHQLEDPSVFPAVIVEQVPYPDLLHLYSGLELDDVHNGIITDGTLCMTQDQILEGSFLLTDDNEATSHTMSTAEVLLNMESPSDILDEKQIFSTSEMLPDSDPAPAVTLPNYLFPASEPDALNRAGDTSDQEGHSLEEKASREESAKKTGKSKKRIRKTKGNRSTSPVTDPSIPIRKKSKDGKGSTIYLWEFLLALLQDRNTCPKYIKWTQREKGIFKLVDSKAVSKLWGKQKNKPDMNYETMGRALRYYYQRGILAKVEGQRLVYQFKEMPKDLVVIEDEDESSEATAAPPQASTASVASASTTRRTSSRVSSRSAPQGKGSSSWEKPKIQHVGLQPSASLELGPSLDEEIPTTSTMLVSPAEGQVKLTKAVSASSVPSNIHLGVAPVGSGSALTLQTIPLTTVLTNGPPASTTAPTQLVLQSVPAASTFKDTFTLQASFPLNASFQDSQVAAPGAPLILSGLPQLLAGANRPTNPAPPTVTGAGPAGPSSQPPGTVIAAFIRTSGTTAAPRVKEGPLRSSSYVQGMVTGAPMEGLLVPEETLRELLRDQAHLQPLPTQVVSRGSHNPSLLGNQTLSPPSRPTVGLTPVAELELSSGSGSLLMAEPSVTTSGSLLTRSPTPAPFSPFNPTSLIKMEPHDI

With AAGTTC the binding signal (FLI1) was 1.36 fold enrichment (6-mer frequency, TF over GST control), the binding signal (ELK1) was 1.36 fold enrichment (6-mer frequency, TF over GST control) and the binding signal (GABPA) was 1.47 fold enrichment (6-mer frequency, TF over GST control). For the same sequence, the binding signal (ERG) was 1.36 fold enrichment (6-mer frequency, TF over GST control), the binding signal (ELF1) was 1.34 fold enrichment (6-mer frequency, TF over GST control) and the binding signal (EHF) was 1.35 fold enrichment (6-mer frequency, TF over GST control). The binding signal (SPI1) was 1.54 fold enrichment (6-mer frequency, TF over GST control), the binding signal (SPIB) was 1.51 fold enrichment (6-mer frequency, TF over GST control) and the binding signal (ELK3) was 1.36 fold enrichment (6-mer frequency, TF over GST control). For the same sequence, the binding signal (FEV) was 1.29 fold enrichment (6-mer frequency, TF over GST control), the binding signal (ETV5) was 1.47 fold enrichment (6-mer frequency, TF over GST control) and the binding signal (HSF1) was 1.94 fold enrichment (6-mer frequency, TF over GST control). For the same sequence, the binding signal (SPIC) was 1.54 fold enrichment (6-mer frequency, TF over GST control), the binding signal (ELF4) was 1.35 fold enrichment (6-mer frequency, TF over GST control) and the binding signal (ELK4) was 1.41 fold enrichment (6-mer frequency, TF over GST control). For the same sequence, the binding signal (ETV2) was 1.22 fold enrichment (6-mer frequency, TF over GST control), the binding signal (ELF3) was 1.47 fold enrichment (6-mer frequency, TF over GST control) and the binding signal (CRX) was 1.22 fold enrichment (6-mer frequency, TF over GST control). For the same sequence, the binding signal (ETV1) was 1.34 fold enrichment (6-mer frequency, TF over GST control).
